Test results as given in PubChem BioAssay (EPA / NIEHS).
Calls of active or inactive are those of the source. Rule for the calls: active = hit-call score of the fitted dose curve at least 0.9, where 1 is the maximum; inactive = score below 0.9.

Tests used:
[1] = CCTE_Shafer_MEA_dev_network_spike_peak: CCTE's Neural Network Formation Assay for Mean Number of Electrodes in Network Spike, Shafer Lab (AID 2284049);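 note: fitted for loss of signal meaning fewer electrodes in network spikes than DMSO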
How it was run: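 Network-spike peak electrode count from recordings on days 5, 7, 9 and 12 was combined as trapezoidal area under the curve. Rat cortical cultures were treated continuously from plating, with compound renewed at each feed (DIV 5, 9); fits versus DMSO.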

[2] = CCTE_Shafer_MEA_dev_spike_duration_mean: CCTE's Neural Network Formation Assay for Mean Spike Duration, Shafer Lab (AID 2284051);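 note: mean network spike duration pooled as area under curve over DIV 5 to 12 recordings; potency for a decrease in mean network spike duration versus DMSO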
How it was run: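 Primary rat cortical neurons on 16-electrode MEA wells (PEI-coated, laminin in plating drop), exposed from plating through DIV 12 with compound renewed at DIV 5 and 9. Mean network-spike duration recorded DIV 5, 7, 9, 12; trapezoidal AUC across days, DMSO baseline.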

[3] = CCTE_Shafer_MEA_dev_network_spike_duration_std: CCTE's Neural Network Formation Assay for Standard Deviation of Network Spike Duration, Shafer Lab (AID 2284052);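 note: area under curve of spike duration SD across recording days 5 to 12; hits are decreases in network spike duration SD versus DMSO vehicle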
How it was run: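 Primary rat cortical neurons on PEI-coated 16-electrode MEA wells, exposed from plating day 0 through day 12 with compound renewed at DIV 5 and 9. Network spike duration SD recorded on days 5, 7, 9, 12, collapsed as trapezoidal AUC; loss-of-signal fit versus DMSO.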

[4] = CCTE_Shafer_MEA_dev_per_network_spike_spike_number_mean: CCTE's Neural Network Formation Assay for Mean Number of Spikes in a Network Spike, Shafer Lab (AID 2284053);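 note: fitted as decrease in spikes per network spike relative to DMSO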
How it was run: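 Primary rat cortical neurons on 48-well, 16-electrode MEA plates were exposed from plating to DIV 12, with dosing renewed on DIV 5 and 9. Spikes per network spike (0.05 s peak window) were recorded on DIV 5, 7, 9 and 12 and collapsed as trapezoidal AUC versus DMSO.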

[5] = CCTE_Shafer_MEA_dev_per_network_spike_spike_percent: CCTE's Neural Network Formation Assay for Percent of Spikes in a Network Spike, Shafer Lab (AID 2284054)
How it was run: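 Rat primary cortical neurons were grown on 48-well MEA plates (16 electrodes/well), exposed from plating day 0 through day 12, with treatment renewed on DIV 5 and 9. Percent of spikes within 0.05 s network-spike peaks was measured, summarised as AUC across days 5, 7, 9, 12.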

[6] = UKN5_HCS_SBAD2_cell_viability: Viability Assessment in the University of Konstanz (UKN) Leist Lab Neurite Outgrowth Assay in human iPSC-derived immature Dorsal Root Ganglia Neurons (UKN5) (AID 2284056)
How it was run: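 iPSC-derived immature peripheral neurons (SBAD2) seeded on Matrigel with CHIR99021, SU5402 and DAPT, dosed 1 h later for 24 h. Viability from Hoechst H-33342 and calcein-AM live staining, high-content imaging; bidirectional fit versus DMSO.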

[7] = UKN5_HCS_SBAD2_neurite_outgrowth: University of Konstanz (UKN) Leist Lab Neurite Outgrowth Assay in human iPSC-derived immature Dorsal Root Ganglia Neurons (UKN5) (AID 2284070); conditions: actives raise or lower the signal
How it was run: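 SBAD2 iPSC-derived immature peripheral neurons on Matrigel, 100.000 cells/cm2, medium with CHIR99021 (1.5 uM), SU5402 (5 uM), DAPT (5 uM); compound added 1 h post-seeding for 24 h. Calcein-AM neurite area by high-content imaging; Hoechst H-33342 viability; bidirectional fit vs DMSO.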

[8] = CCTE_Shafer_MEA_dev_mutual_information_norm: CCTE's Neural Network Formation Assay for Mutual Information Normalization, Shafer Lab (AID 2284091);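 note: mutual information between electrodes summarised as area under curve across four recording days; potency is for a decrease in mutual information relative to DMSO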
How it was run: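 Primary rat cortical neurons on PEI-coated 48-well MEA plates, 1.5 x 10^5 cells/well, exposed from day 0 through day 12 with re-dosing at DIV 5 and 9. Mutual information between electrodes recorded days 5, 7, 9, 12; trapezoidal AUC, loss-of-signal fit versus DMSO.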

[9] = CCTE_Shafer_MEA_dev_correlation_coefficient_mean: CCTE's Neural Network Formation Assay for Mean Correlation Coefficient, Shafer Lab (AID 2284093);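 note: well mean pairwise spike train correlation integrated as AUC over recording days 5 to 12; potency fitted for loss of correlation relative to DMSO vehicle wells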
How it was run: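 Spontaneous activity recorded on days 5, 7, 9 and 12 post-plating; pairwise spike correlations are averaged across active electrodes and collapsed to an area-under-curve. Rat cortical cultures are dosed from plating through 12 days, with compound renewed at media changes.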

[10] = UKN2_HCS_IMR90_neural_migration: University of Konstanz (UKN) Leist Lab Neural Crest Cell Migration Assay in human induced IMR90 Pluripotent Stem Cells (UKN2) (AID 2284204); conditions: actives raise or lower the signal
How it was run: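 iPSC-derived IMR90 neural crest cells seeded around stoppers on PLO/laminin/fibronectin; migration started in N2-S medium with EGF/FGF, compounds added after 24 h for 24 h. Migration into cell-free area imaged after calcein-AM/Hoechst staining; bidirectional fit versus DMSO.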

[11] = UKN4_HCS_LUHMES_neurite_outgrowth: University of Konstanz (UKN) Leist Lab Neurite Outgrowth Assay in human LUHMES cells (UKN4) (AID 2284206); conditions: actives raise or lower the signal
How it was run: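 Human LUHMES neuronal precursors, differentiated 2 days then replated without cAMP and GDNF, exposed to compounds for 24 h. Neurite area imaged by high-content microscopy after calcein-AM live staining; Hoechst H-33342 for viability; bidirectional fit versus DMSO.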

[12] = IUF_NPC1b_proliferation_BrdU_72hr: Leibniz Research Institute for Environmental Medicine (IUF) 72-hour Neural Progenitor Cell Bromodeoxyuridine (BrdU) Proliferation Assay (NPC1b) (AID 2284207)
How it was run: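 BrdU luminescence ELISA quantified DNA synthesis over the last 16 h of a 72 h exposure, fitted against DMSO. Primary hNPC spheres from gestational week 16-19 cortex grown with EGF/FGF at 37C, pH 7.2-7.6.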

[13] = IUF_NPC1a_proliferation_area_72hr: Leibniz Research Institute for Environmental Medicine (IUF) 72-hour Neural Progenitor Cell Proliferation Area Assay (NPC1a) (AID 2284208)
How it was run: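 Measured in 3D suspension: each well held one primary hNPC sphere grown with EGF and FGF at pH 7.2-7.6. Compound stayed on for 72 h, then area was imaged; spheres lacking growth factors defined reduced proliferation.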

[14] = IUF_NPC1_viability_72hr: Viability Assessment at 72 hours in the Leibniz Research Institute for Environmental Medicine (IUF) Neural Progenitor Cell Proliferation Assay (NPC1) (AID 2284209)
How it was run: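 Single spheres (0.25-0.35 mm) of human fetal cortex-derived neural progenitor cells were grown in proliferation medium with EGF and FGF at 37C and 5% CO2. They were exposed for 72 h without renewal, and viability was read by alamar blue resorufin fluorescence.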

[15] = CCTE_Mundy_HCI_Cortical_Synap_Neur_Matur_NeuriteSpotCountPerNeuriteLength: CCTE's Synaptogenesis and Neurite Maturation Assay in rat cortical cells for Neurite Spot Count per Neurite Length, Mundy Lab (AID 2284210)
How it was run: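 Rat primary cortical cultures, AraC added at DIV 5 to suppress glia; chemical exposure from DIV 7 to DIV 12. Fixed cells stained for MAP2 and synaptophysin plus Hoechst; synaptophysin puncta per neurite length quantified by high-content imaging, relative to DMSO.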

[16] = CCTE_Mundy_HCI_Cortical_NOG_NeuriteLength: CCTE's Neurite Outgrowth Assay in rat cortical cells for Neurite Length, Mundy Lab (AID 2284213)
How it was run: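 Neurite length was read by high-content imaging of βIII-tubulin-labelled neurites in rat primary cortical cultures. Activity was fitted relative to DMSO.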

[17] = CCTE_Mundy_HCI_Cortical_Synap_Neur_Matur_NeuriteLength: CCTE's Synaptogenesis and Neurite Maturation Assay in rat cortical cells for Neurite Length, Mundy Lab (AID 2284214)
How it was run: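 Rat primary cortical cultures, AraC added DIV 5, dosed DIV 7 through DIV 12 […]. Fixed, MAP2/synaptophysin immunostained with Hoechst; neurite length by high-content imaging, fitted in positive direction versus DMSO.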

[18] = CCTE_Mundy_HCI_Cortical_Synap_Neur_Matur_NeuriteSpotCountPerNeuron: CCTE's Synaptogenesis and Neurite Maturation Assay in rat cortical cells for Neurite Spot Count per Neuron Count, Mundy Lab (AID 2284215)
How it was run: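 Developing rat cortical neurons, with glia suppressed by AraC, are exposed to chemicals from DIV 7 to DIV 12. Automated fluorescence imaging of MAP2-labelled neurites and synaptophysin puncta yields a count per neuron, normalised against DMSO wells.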

[19] = CCTE_Mundy_HCI_Cortical_Synap_Neur_Matur_SynapseCount: CCTE's Synaptogenesis and Neurite Maturation Assay in rat cortical cells for Synapse Count, Mundy Lab (AID 2284218)
How it was run: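 Rat primary cortical cultures, AraC at DIV 5, chemical dosing DIV 7 to DIV 12 (288.33 h). Fixed cells stained for MAP2, synaptophysin and Hoechst; synapses per neuron counted by high-content imaging, loss of signal versus DMSO.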

[20] = CCTE_Mundy_HCI_Cortical_Synap_Neur_Matur_CellBodySpotCount: CCTE's Synaptogenesis and Neurite Maturation Assay in rat cortical cells for Cell Body Spot Count, Mundy Lab (AID 2284223)
How it was run: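 Chemicals were applied to AraC-treated rat primary cortical cells at DIV 7 and measured at DIV 12. Fixed cells were labelled for MAP2, synaptophysin and nuclei, and high-content imaging gave cell body synaptophysin spot counts per neuron relative to DMSO.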

Measured: AC50

CC1(C)[C@H](C(=O)O[C@H](C#N)c2cccc(Oc3ccccc3)c2)[C@@H]1C=C(Br)Br
active: [1] 7.55 µM | [2] 6.4 µM | [3] 3.82 µM | [4] 3.96 µM | [5] 1.8 µM | [6] 115 µM | [7] 111 µM | [8] 0.641 µM | [9] 2.04 µM | [17] 8.82 µM | [18] 7.04 µM | [19] 6.79 µM
inactive: [10] | [11] | [12] | [13] | [14] | [15] | [16] | [20]
